Screening data as filed in PubChem.
LYPLA2 inh: counter-screen for PME1 inhibitors: inhibitors of human LYPLA2 | O95372 | recombinant LYPLA2, FP-Rh probe fluorescence polarization | inhibition, % at 5.9 µM | 320,000 compounds, 0.38% hits;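 active = inhibition above the screen-wide mean plus 3 SD, limit set per campaign, cut at about 26% in these data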;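 note: 0% = LYPLA2 with DMSO and 100% = wells lacking LYPLA2 enzyme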
Target sequence (O95372 whole entry, looked up): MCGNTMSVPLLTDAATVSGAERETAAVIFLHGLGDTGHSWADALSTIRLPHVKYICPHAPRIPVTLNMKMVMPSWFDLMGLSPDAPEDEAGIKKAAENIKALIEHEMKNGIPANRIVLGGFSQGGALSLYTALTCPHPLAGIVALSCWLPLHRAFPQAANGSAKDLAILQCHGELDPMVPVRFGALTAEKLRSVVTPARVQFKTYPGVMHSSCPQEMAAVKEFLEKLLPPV
pPAFAH inh: inhibitors of human plasma PAF acetylhydrolase (pPAFAH); Q13093; recombinant pPAFAH, FP-rhodamine probe fluorescence polarization; inhibition, % at 3.39 µM; 330,000 compounds, 1.5% hits; AID 463082;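 active = inhibition above the mean inhibition across the screen plus 3 SD, cut at about 25% in these data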;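 note: inhibitors block binding of the rhodamine activity-based probe so polarization drops; 0% = enzyme with DMSO and 100% = wells lacking pPAFAH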
PAFAH2 FP inh: inhibitors of human PAFAH2; Q99487; recombinant PAFAH2, FP-rhodamine activity probe, fluorescence polarization; inhibition, % at 3.39 µM; 340,000 compounds, 0.99% hits;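 active = inhibition above the mean over all tested compounds plus 3 SD, cut at about 30% in these data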;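 note: inhibitors block probe labeling of enzyme so polarization drops; 0% = enzyme with DMSO and 100% = wells lacking PAFAH2 protein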
LYPLA1 inh: LYPLA1 (human) inhibition in PME1 counter-screen; AID 2174; 320,000 compounds, 0.16% hits; recombinant LYPLA1, FP-Rh probe fluorescence polarization; inhibition, % at 5.9 µM; O75608;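 active = inhibition above the mean of all tested compounds plus 3 SD, set per campaign, cut at about 14% in these data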;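 note: inhibitors block serine hydrolase probe labeling of LYPLA1 so polarization falls; 0% = enzyme with DMSO and 100% = wells lacking LYPLA1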
Target sequence (O75608 whole entry, looked up): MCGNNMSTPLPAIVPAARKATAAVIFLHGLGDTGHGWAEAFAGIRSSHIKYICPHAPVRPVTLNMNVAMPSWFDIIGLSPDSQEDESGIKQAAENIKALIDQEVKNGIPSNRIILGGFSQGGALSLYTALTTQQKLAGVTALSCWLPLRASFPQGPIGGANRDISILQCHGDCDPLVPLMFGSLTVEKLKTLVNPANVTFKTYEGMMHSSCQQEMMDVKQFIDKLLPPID
PAFAH1B3 FP inh: PAFAH1B3 (human) inhibition; Q15102; recombinant PAFAH1B3, FP-rhodamine probe, fluorescence polarization; inhibition, % at 3.39 µM; 340,000 compounds, 0.28% hits;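 active = inhibition above the screen-wide average of all tested compounds plus 3 SD, cut at about 25% in these data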;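 note: 0% = enzyme with DMSO only and 100% = wells lacking PAFAH1B3 protein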
PAFAH1B2 inh: inhibitors of human PAFAH1B2 | P68402 | recombinant PAFAH1B2, FP-rhodamine activity probe, fluorescence polarization | inhibition, % at 3.39 µM | 340,000 compounds, 1.2% hits;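 active = inhibition above the mean of all tested compounds plus 3 SD, cut at about 24% in these data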;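 note: 0% = enzyme with DMSO and 100% = wells lacking PAFAH1B2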
PAFAH2 confirm: PAFAH2 (human) inhibition, confirmed; recombinant PAFAH2, FP-rhodamine activity probe, fluorescence polarization; AID 493030; shares compounds with PAFAH2 FP inh; 2,300 compounds, 65% hits; inhibition, % at 3.39 µM;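 active = mean inhibition over three repeats above a set limit taken from the earlier primary screen, cut at about 30% in these data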;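 note: inhibitor blocks binding of rhodamine activity probe so polarization falls; 0% = enzyme with DMSO and 100% = wells lacking PAFAH2 protein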
An asterisk follows results filed as active; . = not tested or not shown; ! = not active in a repeat. Rows were chosen to be rich in hits. Some 2.9% of all compounds tested hit in one or more screens of this group.

SMILES	LYPLA2 inh	pPAFAH inh	PAFAH2 FP inh	LYPLA1 inh	PAFAH1B3 FP inh	PAFAH1B2 inh	PAFAH2 confirm
O=C(Nc1ccc(CN2CCCCC2)cc1)c1cc(Br)ccc1Cl	-2	4	.	3	.	.	.
O=C(COC(=O)c1cccs1)Nc1cc(S(=O)(=O)N2CCOCC2)ccc1Cl	11	1	53*	0	-2	2	38*
Cc1cc(C(=O)N2CCN(Cc3ccccc3)CC2)ccc1[N+](=O)[O-]	-4	-6	119*	-1	10	-2	2
COc1cc(/C=C/C(=O)OCC(=O)NCC2CCCO2)ccc1OCC#N (stereo unspecified)	7	4	43*	4	2	4	30*
O=C(COC(=O)/C=C/c1ccco1)Nc1ccccc1	7	10	85*	2	8	3	83*
Nc1ccccc1-c1nc2ccccc2c(=O)o1	-3	-6	30*	-3	13	6	21
O=C(COC(=O)c1ccc(NS(=O)(=O)c2ccc3c(c2)OCCO3)cc1)NC1CC1	-2	9	64*	-1	2	0	51*
Cc1ccc(C(=O)OCC(=O)NCc2cccs2)cc1	-4	18	53*	-1	-8	-1	46*
COc1cccc(NC(=O)COC(=O)c2ccccc2C(=O)N(C)c2ccccc2)c1	1	4	71*	2	3	0	69*
Cc1cc(NC(=O)COC(=O)c2ccccc2S(=O)(=O)N(C)c2ccccc2)no1	0	2	46*	-2	2	-1	1
COc1ccc(S(=O)(=O)N(C)C[C@H]2Oc3ccc(NC(=O)NC(C)C)cc3C(=O)N([C@H](C)CO)C[C@@H]2C)cc1	.	4	-4	.	19	5	.
COc1ccc(C/C(N)=N/OC(=O)c2cccs2)cc1	-5	4	47*	-3	10	4	38*
CN1CCN(CCCNC(=O)c2ccc(/C=C3\Sc4ccccc4N(Cc4ccc(F)cc4)C3=O)cc2)CC1	.	.	-11	.	10	2	.
COc1ccc(CN2C(=O)c3ccccc3C2=O)cc1C(=O)OCC(=O)NC1CCCCC1	13	21	52*	1	4	-1	45*
COC(=O)c1ccc(CNC(=O)COC(=O)c2ccc(N(C)C)cc2)cc1	0	6	44*	2	9	8	40*
O=C(COC(=O)C12CC3CC(CC(O)(C3)C1)C2)Nc1ccc(Br)cc1F	-1	1	30*	0	4	0	13
C[C@H](CO)N1C[C@H](C)[C@@H](CN(C)CC2CCCCC2)Oc2c(NC(=O)CCC(F)(F)F)cccc2C1=O	.	-2	2	.	11	2	.
CC(=O)OCC1=C(C(=O)O)N2C(=O)C(NC(=O)c3ccc(COc4c(C)cccc4Cl)o3)C2SC1 (stereo unspecified)	-1	15	43*	-7	-2	-5	41*
COc1ccc(/C=C2/SC(c3ccc(C)cc3)=NC2=O)cc1OC	4	4	38*	-4	3	3	26
O=C(COC(=O)c1ccc(F)c(S(=O)(=O)N2CCOCC2)c1)NCCc1ccc(F)cc1	.	5	30*	.	1	-3	21
COc1ccc(C(c2c(C)[nH]n(C(N)=S)c2=O)C(C#N)C#N)cc1 (stereo unspecified)	-6	-1	0	-1	-1	2	.
COc1ccc(C(=O)OCC(=O)Nc2ccccc2)cc1[N+](=O)[O-]	9	8	71*	3	3	7	73*
O=C(COC(=O)c1ccc(NC(=O)C2CC=CCC2C(=O)O)cc1)c1ccccc1 (stereo unspecified)	12	-1	31*	2	7	8	31*
CCCC(=O)NC(Nc1ccc(S(=O)(=O)Nc2cc(C)on2)cc1)(C(F)(F)F)C(F)(F)F	0	0	6	3	3	7	.
CC(=O)Oc1ccc2c(=O)oc(-c3ccccc3)nc2c1	1	1	41*	2	9	-2	40*
SMILES	LYPLA2 inh	pPAFAH inh	PAFAH2 FP inh	LYPLA1 inh	PAFAH1B3 FP inh	PAFAH1B2 inh	PAFAH2 confirm
CC(=O)Nc1cc(C(=O)OCC(=O)c2ccc(Cl)cc2Cl)ccc1C	4	0	35*	1	9	12	21
Cc1ccc(S(=O)(=O)N2CCCCC2)cc1NC(=O)COC(=O)c1ccc(=O)[nH]c1	-1	3	56*	-1	6	-4	52*
O=C(COC(=O)c1cc(S(=O)(=O)NCc2ccccc2)ccc1O)c1cc2ccccc2o1	0	15	58*	-6	5	23	48*
COc1cc(C2CC(=O)N(c3ccc(C)cc3)C(=O)C2)cc(OC)c1OC	3	-7	6	1	2	9	.
CC1CCC(NC(=O)COC(=O)c2cccnc2Cl)CC1 (stereo unspecified)	-2	8	70*	1	17	7	42*
COC(=O)c1cccc(Cn2c(Cl)c(/C=N/Nc3ccccc3C)sc2=O)c1	-3	0	7	-8	5	1	.
CCOc1ccc(N2Cc3ccccc3C2)cc1	-3	-2	-4	0	5	-4	.
COc1ccc(N2Cc3ccccc3/C2=N\C(=O)Nc2ccccc2)cc1	0	-4	-6	-1	-5	1	.
NS(=O)(=O)c1ccc(NC(=O)COC(=O)C23CC4CC(CC(C4)C2)C3)cc1	4	-1	1	-1	0	18	.
O=C(COC(=O)c1ccc(Cl)nc1)Nc1ccc(Cl)cc1	.	.	36*	.	4	3	33*
O=C1c2ccccc2C(=O)N1CCCCn1c(=O)oc2ccccc21	7	-2	-3	-2	-10	-1	.
COc1ccc(CNc2ncnc3c2[nH]c2ccccc23)cc1	-14	13	.	-15	.	.	.
O=C(COC(=O)c1ccccc1Br)NC1CCCC1	2	7	52*	3	4	6	35*
Cc1cc(SCC(=O)c2ccc3c(c2)OCO3)nc2ccccc12	-6	2	-13	-2	-8	2	.
COc1ccc(NC(=O)C2CCCN(S(=O)(=O)c3ccc4c(c3)CCCN4C(C)=O)C2)cc1 (stereo unspecified)	-5	14	5	-6	2	3	.
CCN(CC)S(=O)(=O)c1cc(C(=O)OCC(=O)Nc2cccc(Br)c2)ccc1F	-53	15	32*	-33	-8	-8	22
Cc1ccc(S(=O)(=O)N2CCCCC2)cc1NC(=O)COC(=O)c1cc[n+]([O-])cc1	-9	-1	-1	-5	12	3	.
COc1ccc(C(=O)O/N=C(/C)c2cccs2)cc1	11	20	64*	3	5	2	55*
CCn1c(CSCc2ccccc2)n[nH]c1=S	1	-2	-1	5	-1	0	.
CCc1ccc(NC(=O)COC(=O)/C=C/c2ccco2)cc1	.	15	73*	.	3	2	73*
CCC(C)(C)C(=O)Nc1ncc(S(=O)(=O)c2ccc([N+](=O)[O-])cc2)s1	3	-4	2	5	6	9	.
